# Experimental data published in publication PMC7862700, “An all-to-all approach to the identification of sequence-specific readers for epigenetic DNA modifications on cytosine”.
# How the values were obtained:
# Assay in all cases: DAPPL (digital affinity profiling via proximity ligation, sequencing); 10 mM Tris-HCl pH 7.5, 50 mM NaCl, 1 mM DTT, 4% glycerol, room temperature, 30 min; GST-TFs on glutathione beads, 16-mer random dsDNA library, 0.1% formaldehyde crosslink after washing; high values mean tight binding
# FEV = target: T1, FEV (Homo sapiens, UniProt Q99581 1-238); conditions: protein: recombinant; tags: N-terminal GST; dsDNA, one strand shown
# T1 sequence: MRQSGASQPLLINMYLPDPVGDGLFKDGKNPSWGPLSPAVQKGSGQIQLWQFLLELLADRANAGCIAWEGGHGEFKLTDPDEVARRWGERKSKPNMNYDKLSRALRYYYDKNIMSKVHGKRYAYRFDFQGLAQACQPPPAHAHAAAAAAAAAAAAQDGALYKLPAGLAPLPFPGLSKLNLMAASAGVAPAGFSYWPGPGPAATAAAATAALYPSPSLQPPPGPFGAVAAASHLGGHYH
# Procedure, shortened: (§1)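 Beads coated with glutathione captured GST-fused human transcription factors that had been expressed in yeast, and the factors were then given DNA barcodes and pooled with a tag-only sample. The pools were incubated with 200 nmole of a random double-stranded 16-mer DNA library in Tris/NaCl/DTT/glycerol buffer for 30 min at room temperature, washed, crosslinked with 0.1% formaldehyde and proximity-ligated with BsaI/T4 ligase at 37 °C for 1 h. PCR amplification and Illumina NextSeq500 sequencing came last. Binding signal is each hexamer's read frequency for a factor divided by its frequency for the tag-only sample.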
# ETV5 = ETV5 (Homo sapiens, UniProt P41161 1-510); conditions: protein: recombinant; tags: N-terminal GST; dsDNA, one strand shown
# Procedure, shortened: as §1
# HSF1 = HSF1 (Homo sapiens, UniProt Q00613 1-529); conditions: protein: recombinant; tags: N-terminal GST; chain copies: 3; dsDNA, one strand shown
# Procedure, shortened: as §1
# SPIC = target: T2, SPIC (Homo sapiens, UniProt Q8N5J4 1-248); conditions: protein: recombinant; tags: N-terminal GST; dsDNA, one strand shown
# T2 sequence: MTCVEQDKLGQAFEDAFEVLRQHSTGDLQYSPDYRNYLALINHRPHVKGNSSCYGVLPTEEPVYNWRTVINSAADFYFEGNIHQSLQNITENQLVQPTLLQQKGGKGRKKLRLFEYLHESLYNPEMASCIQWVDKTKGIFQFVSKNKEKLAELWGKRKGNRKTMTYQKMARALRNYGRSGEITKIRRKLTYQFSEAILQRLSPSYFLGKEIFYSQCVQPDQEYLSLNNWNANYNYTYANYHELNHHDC
# Procedure, shortened: as §1
# ELF4 = ELF4 (Homo sapiens, UniProt Q99607 1-663); conditions: protein: recombinant; tags: N-terminal GST; dsDNA, one strand shown
# Procedure, shortened: as §1
# ELK4 = target: T3, ELK4 (Homo sapiens, UniProt P28324-2 1-405); conditions: protein: recombinant; tags: N-terminal GST; dsDNA, one strand shown
# T3 sequence: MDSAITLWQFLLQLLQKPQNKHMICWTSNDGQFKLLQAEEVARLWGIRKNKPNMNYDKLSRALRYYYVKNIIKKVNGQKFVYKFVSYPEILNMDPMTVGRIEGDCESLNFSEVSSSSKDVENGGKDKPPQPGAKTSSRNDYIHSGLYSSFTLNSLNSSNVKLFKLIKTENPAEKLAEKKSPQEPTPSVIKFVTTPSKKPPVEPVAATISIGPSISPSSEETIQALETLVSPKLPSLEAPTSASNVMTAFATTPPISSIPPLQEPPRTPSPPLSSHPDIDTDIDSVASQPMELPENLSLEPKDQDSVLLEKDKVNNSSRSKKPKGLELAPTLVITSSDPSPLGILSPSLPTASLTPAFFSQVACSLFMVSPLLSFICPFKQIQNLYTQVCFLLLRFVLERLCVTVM
# Procedure, shortened: as §1
# ETV2 = target: T4, ETV2 (Homo sapiens, UniProt O00321 1-342); conditions: protein: recombinant; tags: N-terminal GST; dsDNA, one strand shown
# T4 sequence: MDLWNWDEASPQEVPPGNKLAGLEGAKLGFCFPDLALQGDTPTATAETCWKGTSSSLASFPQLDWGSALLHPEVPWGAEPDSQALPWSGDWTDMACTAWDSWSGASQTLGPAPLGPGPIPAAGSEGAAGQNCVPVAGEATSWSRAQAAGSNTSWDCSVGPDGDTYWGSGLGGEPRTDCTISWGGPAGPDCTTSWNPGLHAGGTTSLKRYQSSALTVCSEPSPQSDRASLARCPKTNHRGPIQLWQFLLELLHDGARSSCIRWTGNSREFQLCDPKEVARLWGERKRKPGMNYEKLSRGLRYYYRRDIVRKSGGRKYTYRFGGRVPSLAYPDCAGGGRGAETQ
# Procedure, shortened: as §1
# ELF3 = target: T5, ELF3 (Homo sapiens, UniProt P78545 1-371); conditions: protein: recombinant; tags: N-terminal GST; dsDNA, one strand shown
# T5 sequence: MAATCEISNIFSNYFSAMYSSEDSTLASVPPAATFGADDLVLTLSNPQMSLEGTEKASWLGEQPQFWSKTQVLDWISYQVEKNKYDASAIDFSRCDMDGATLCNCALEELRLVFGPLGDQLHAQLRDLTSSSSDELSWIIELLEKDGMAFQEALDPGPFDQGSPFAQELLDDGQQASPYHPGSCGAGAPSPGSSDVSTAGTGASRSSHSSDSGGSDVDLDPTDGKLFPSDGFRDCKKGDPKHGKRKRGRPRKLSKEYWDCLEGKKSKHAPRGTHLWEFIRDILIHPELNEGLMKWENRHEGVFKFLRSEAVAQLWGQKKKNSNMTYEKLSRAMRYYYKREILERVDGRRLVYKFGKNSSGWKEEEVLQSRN
# Procedure, shortened: as §1
# CRX = CRX (Homo sapiens, UniProt O43186 1-299); conditions: protein: recombinant; tags: N-terminal GST; dsDNA, one strand shown
# Procedure, shortened: as §1
# ETV1 = ETV1 (Homo sapiens, UniProt P50549 1-477); conditions: protein: recombinant; tags: N-terminal GST; dsDNA, one strand shown
# Procedure, shortened: as §1
# ERF = target: T6, ERF (Homo sapiens, UniProt P50548 1-548); conditions: protein: recombinant; tags: N-terminal GST; dsDNA, one strand shown
# T6 sequence: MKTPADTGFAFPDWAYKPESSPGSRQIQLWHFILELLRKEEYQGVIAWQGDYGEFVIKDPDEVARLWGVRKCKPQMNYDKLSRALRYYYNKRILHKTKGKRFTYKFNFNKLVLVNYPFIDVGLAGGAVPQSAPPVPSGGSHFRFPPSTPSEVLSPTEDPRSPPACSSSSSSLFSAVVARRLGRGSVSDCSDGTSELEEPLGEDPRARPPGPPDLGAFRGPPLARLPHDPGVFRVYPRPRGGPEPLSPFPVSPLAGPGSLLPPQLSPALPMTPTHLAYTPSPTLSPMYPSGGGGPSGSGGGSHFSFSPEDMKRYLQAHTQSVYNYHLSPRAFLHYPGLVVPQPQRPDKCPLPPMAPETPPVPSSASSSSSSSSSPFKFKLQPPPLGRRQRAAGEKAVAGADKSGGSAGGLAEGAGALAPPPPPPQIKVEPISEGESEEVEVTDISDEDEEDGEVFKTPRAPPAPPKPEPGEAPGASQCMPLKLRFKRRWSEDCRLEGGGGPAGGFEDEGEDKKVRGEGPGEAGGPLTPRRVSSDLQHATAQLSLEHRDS
# Procedure, shortened: as §1
# ETV3L = target: T7, ETV3L (Homo sapiens, UniProt Q6ZN32 1-361); conditions: protein: recombinant; tags: N-terminal GST; dsDNA, one strand shown
# T7 sequence: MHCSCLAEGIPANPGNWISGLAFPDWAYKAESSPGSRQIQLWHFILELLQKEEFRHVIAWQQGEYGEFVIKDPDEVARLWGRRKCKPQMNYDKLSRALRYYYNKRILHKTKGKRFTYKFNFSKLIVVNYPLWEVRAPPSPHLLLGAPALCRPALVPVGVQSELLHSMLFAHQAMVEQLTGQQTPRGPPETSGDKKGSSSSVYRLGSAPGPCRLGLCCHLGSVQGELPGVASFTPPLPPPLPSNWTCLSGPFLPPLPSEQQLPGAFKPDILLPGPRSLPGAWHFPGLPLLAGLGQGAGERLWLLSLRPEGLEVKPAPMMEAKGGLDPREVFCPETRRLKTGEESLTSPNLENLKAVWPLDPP
# Procedure, shortened: as §1
# ETS2 = target: T8, ETS2 (Homo sapiens, UniProt P15036 1-469); conditions: protein: recombinant; tags: N-terminal GST; dsDNA, one strand shown
# T8 sequence: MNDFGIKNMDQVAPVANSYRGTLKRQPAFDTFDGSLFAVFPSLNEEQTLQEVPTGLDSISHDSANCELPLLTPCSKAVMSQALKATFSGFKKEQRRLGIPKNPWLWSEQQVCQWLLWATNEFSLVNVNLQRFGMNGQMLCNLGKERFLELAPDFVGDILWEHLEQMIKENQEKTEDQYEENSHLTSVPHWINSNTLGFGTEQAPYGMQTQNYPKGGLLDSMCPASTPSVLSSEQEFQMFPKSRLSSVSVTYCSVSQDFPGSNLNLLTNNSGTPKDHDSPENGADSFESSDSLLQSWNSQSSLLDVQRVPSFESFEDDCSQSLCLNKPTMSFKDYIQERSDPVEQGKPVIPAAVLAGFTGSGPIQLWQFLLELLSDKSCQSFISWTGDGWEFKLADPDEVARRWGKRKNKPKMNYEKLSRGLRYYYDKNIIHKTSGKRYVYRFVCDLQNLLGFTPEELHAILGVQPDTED
# Procedure, shortened: as §1
# SPDEF = target: T9, SPDEF (Homo sapiens, UniProt O95238 1-335); conditions: protein: recombinant; tags: N-terminal GST; dsDNA, one strand shown
# T9 sequence: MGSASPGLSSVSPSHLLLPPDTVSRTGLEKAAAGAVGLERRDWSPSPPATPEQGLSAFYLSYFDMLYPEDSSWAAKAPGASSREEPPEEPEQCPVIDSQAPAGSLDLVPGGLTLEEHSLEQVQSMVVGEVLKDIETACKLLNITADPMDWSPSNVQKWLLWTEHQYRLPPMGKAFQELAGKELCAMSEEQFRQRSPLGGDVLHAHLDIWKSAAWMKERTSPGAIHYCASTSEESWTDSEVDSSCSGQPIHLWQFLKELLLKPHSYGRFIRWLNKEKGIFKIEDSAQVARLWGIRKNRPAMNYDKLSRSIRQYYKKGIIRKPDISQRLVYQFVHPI
# Procedure, shortened: as §1
# ETV7 = target: T10, ETV7 (Homo sapiens, UniProt Q9Y603 1-341); conditions: protein: recombinant; tags: N-terminal GST; dsDNA, one strand shown
# T10 sequence: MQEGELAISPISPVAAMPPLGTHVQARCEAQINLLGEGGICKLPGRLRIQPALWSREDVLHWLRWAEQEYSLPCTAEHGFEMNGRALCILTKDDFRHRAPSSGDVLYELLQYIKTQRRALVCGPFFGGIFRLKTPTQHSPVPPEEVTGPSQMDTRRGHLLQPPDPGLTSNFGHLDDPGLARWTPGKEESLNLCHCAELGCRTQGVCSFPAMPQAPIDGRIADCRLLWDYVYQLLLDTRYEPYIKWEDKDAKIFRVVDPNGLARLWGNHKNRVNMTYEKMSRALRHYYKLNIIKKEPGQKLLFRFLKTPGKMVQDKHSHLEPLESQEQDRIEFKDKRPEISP
# Procedure, shortened: as §1
# ELF5 = target: T11, ELF5 (Homo sapiens, UniProt Q9UKW6-2 1-255); conditions: protein: recombinant; tags: N-terminal GST; dsDNA, one strand shown
# T11 sequence: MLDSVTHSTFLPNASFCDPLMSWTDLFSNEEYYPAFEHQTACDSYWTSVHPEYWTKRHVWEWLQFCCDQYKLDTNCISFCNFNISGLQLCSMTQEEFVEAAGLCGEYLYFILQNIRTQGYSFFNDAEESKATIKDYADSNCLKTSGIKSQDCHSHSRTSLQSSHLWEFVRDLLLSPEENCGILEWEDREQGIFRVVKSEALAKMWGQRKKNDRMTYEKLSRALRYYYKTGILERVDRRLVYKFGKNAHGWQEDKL
# Procedure, shortened: as §1
# ETV3 = target: T12, ETV3 (Homo sapiens, UniProt P41162-2 1-143); conditions: protein: recombinant; tags: N-terminal GST; dsDNA, one strand shown
# T12 sequence: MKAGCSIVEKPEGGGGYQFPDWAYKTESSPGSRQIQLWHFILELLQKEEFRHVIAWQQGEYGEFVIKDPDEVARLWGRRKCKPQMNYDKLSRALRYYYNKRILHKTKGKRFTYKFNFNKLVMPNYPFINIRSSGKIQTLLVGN
# Procedure, shortened: as §1
# ETV6 = ETV6 (Homo sapiens, UniProt P41212 1-452); conditions: protein: recombinant; tags: N-terminal GST; dsDNA, one strand shown
# Procedure, shortened: as §1
# ELF4, sequence (Q99607 whole entry): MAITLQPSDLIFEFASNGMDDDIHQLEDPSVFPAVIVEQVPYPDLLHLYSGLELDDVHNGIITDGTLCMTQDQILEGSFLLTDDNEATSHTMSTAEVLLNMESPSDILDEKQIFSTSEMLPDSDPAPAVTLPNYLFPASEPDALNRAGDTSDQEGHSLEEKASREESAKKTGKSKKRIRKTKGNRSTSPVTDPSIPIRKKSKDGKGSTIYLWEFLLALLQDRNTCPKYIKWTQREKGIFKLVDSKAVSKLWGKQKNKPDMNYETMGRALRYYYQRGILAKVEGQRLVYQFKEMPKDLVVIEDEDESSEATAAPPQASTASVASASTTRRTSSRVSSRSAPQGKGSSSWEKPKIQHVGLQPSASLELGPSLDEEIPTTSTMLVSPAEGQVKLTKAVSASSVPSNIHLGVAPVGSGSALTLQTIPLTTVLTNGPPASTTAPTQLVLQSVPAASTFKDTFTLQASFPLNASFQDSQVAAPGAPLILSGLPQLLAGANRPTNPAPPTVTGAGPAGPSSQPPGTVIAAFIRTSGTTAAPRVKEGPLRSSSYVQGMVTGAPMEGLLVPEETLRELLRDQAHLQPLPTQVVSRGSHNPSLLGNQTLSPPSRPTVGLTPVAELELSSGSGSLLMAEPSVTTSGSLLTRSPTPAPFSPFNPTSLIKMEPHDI
# ETV5, sequence (P41161 whole entry): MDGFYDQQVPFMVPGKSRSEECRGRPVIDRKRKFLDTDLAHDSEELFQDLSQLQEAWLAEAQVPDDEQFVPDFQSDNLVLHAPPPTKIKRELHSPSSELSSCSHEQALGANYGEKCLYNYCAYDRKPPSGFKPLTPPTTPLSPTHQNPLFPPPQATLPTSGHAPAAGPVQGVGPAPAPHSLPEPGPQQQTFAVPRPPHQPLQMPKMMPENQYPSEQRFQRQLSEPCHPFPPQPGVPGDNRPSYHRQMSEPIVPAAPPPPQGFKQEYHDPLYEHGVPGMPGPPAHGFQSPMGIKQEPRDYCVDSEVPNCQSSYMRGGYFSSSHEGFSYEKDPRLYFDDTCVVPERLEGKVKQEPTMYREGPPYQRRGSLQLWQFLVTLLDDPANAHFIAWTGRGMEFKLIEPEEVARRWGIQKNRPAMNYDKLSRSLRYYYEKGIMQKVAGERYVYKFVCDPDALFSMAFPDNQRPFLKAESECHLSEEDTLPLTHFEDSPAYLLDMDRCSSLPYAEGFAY
# HSF1, sequence (Q00613 whole entry): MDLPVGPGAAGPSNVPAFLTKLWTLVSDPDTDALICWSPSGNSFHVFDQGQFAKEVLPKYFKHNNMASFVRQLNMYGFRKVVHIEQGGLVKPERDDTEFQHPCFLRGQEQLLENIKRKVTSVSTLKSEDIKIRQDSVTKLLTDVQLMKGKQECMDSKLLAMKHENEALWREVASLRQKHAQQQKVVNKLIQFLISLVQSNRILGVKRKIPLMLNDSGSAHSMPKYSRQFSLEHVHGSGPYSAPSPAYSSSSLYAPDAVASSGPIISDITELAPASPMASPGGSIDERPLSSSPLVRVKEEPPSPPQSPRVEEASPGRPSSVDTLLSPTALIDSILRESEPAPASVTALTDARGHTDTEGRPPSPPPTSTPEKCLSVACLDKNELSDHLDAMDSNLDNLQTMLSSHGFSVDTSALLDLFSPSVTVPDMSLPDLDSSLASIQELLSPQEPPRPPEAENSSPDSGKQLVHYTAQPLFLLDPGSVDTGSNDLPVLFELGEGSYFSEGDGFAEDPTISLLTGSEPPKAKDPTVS
# CRX, sequence (O43186 whole entry): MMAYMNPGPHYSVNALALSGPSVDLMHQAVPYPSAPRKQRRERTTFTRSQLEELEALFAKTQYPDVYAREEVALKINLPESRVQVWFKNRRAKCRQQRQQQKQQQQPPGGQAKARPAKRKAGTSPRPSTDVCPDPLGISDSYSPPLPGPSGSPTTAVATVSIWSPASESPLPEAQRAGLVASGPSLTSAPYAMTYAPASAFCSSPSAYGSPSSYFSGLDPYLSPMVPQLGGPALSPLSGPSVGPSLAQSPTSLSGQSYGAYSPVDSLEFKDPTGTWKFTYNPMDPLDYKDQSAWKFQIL
# ETV6, sequence (P41212 whole entry): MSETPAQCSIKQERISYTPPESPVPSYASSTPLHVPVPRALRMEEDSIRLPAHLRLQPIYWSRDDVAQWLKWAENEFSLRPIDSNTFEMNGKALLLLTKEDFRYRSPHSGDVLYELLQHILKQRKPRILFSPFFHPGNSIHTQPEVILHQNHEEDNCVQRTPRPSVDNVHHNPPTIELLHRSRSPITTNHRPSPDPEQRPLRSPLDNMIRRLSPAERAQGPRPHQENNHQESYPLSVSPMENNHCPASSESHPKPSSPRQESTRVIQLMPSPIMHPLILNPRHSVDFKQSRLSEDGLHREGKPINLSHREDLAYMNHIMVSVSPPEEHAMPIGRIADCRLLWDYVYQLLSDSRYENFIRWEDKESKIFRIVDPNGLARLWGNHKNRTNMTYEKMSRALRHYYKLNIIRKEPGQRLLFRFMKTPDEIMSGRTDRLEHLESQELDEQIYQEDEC
# ETV1, sequence (P50549 whole entry): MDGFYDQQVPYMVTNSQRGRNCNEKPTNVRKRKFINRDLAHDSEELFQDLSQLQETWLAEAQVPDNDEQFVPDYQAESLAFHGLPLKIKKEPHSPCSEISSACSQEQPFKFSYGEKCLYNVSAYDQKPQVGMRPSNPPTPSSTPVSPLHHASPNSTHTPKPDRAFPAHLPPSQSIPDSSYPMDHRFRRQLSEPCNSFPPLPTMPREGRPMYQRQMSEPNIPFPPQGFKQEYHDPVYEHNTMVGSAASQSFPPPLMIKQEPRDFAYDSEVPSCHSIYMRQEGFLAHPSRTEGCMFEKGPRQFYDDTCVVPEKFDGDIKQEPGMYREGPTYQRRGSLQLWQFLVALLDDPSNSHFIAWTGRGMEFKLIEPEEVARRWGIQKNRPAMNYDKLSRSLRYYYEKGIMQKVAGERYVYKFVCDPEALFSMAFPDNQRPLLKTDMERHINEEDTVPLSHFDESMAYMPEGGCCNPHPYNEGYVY
sequence,measurement,setting,value
CTATTG,binding signal,FEV,"1.24 fold enrichment (6-mer frequency, TF over GST control)"
same,binding signal,ETV5,"1.31 fold enrichment (6-mer frequency, TF over GST control)"
same,binding signal,HSF1,"1.1 fold enrichment (6-mer frequency, TF over GST control)"
same,binding signal,SPIC,"1.4 fold enrichment (6-mer frequency, TF over GST control)"
same,binding signal,ELF4,"1.28 fold enrichment (6-mer frequency, TF over GST control)"
same,binding signal,ELK4,"1.29 fold enrichment (6-mer frequency, TF over GST control)"
same,binding signal,ETV2,"1.31 fold enrichment (6-mer frequency, TF over GST control)"
same,binding signal,ELF3,"1.39 fold enrichment (6-mer frequency, TF over GST control)"
same,binding signal,CRX,"1.14 fold enrichment (6-mer frequency, TF over GST control)"
same,binding signal,ETV1,"1.36 fold enrichment (6-mer frequency, TF over GST control)"
same,binding signal,ERF,"1.37 fold enrichment (6-mer frequency, TF over GST control)"
same,binding signal,ETV3L,"1.27 fold enrichment (6-mer frequency, TF over GST control)"
same,binding signal,ETS2,"1.35 fold enrichment (6-mer frequency, TF over GST control)"
same,binding signal,SPDEF,"1.18 fold enrichment (6-mer frequency, TF over GST control)"
same,binding signal,ETV7,"1.25 fold enrichment (6-mer frequency, TF over GST control)"
same,binding signal,ELF5,"1.23 fold enrichment (6-mer frequency, TF over GST control)"
same,binding signal,ETV3,"1.42 fold enrichment (6-mer frequency, TF over GST control)"
same,binding signal,ETV6,"1.35 fold enrichment (6-mer frequency, TF over GST control)"
